Rows were chosen to be rich in hits. Some 2.7% of all compounds tested hit in one or more screens of this group.
Peg3 prom inh-1 = Peg3 promoter activity inhibition; HeLa PEG-Prom luciferase reporter, luminescence, overnight; inhibition, % at 20 µM; hit rate 1.7% among 360,000; AID 588405;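 active = inhibition of at least 50% at 20 µM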
CF NFkB inh = blocks PAF-induced NF-kB reporter in cystic fibrosis cells. KKLEB NF-kB-GFP reporter, GFP fluorescence overnight. inhibition, % at 5 µM. hit rate 0.86% among 360,000. AID 588850;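 active = at least 50% inhibition at 5 µM, scaled per plate between neutral and stimulator controls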;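 note: PAF is a Pseudomonas aeruginosa culture filtrate used as stimulus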
KKLEB cytotox = counter-screen for CF NF-kB inhibitors: cytotoxicity. KKLEB CF airway cells viability, ATPlite luminescence, overnight; active compounds read low; cells stimulated with P. aeruginosa culture filtrate. activity change (cytotoxicity), % at 5 µM. hit rate 0.36% among 360,000. AID 602141;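 active = corrected activity change at or below -50% at 5 µM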
HIF-2a inh = HIF-2a inhibition. 786-0 RCC cells HIF-2a reporter, luciferase luminescence, overnight. inhibition, % at 18.8 µM. hit rate 0.72% among 360,000;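 active = inhibition of the luminescence signal of 40% or more relative to plate controls, in a single-dose primary screen at 18.75 µM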
TRPM1 prom inh = reduces MITF-dependent TRPM1 promoter luciferase signal | inhibition, % at 12.5 µM | SK-MEL-5 TRPM1 promoter luciferase, 24 h | AID 488899 | hit rate 0.83% among 330,000;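 active = mean inhibition across replicates of 60% or more, whatever share of single replicates reaches that level; inconclusive = some that reach 60%, reason not given; inactive = mean inhibition across replicates below 60%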
Shn3 inh set2 = Schnurri-3 reporter inhibition in Clone20 osteoblasts. Clone20 osteoblast Shn3 3'UTR firefly luciferase, 24 h. hit rate 0.52% among 360,000. AID 588674. inhibition, % at 12.5 µM;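 active = mean inhibition of at least 75% with every replicate also reaching 75%; inconclusive = mean inhibition at least 75% but some replicate below; inactive = mean inhibition below 75%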
Peg3 prom inh-2 = Peg3 promoter inhibition confirmation; AID 602417; inhibition, % at 20 µM; shares compounds with Peg3 prom inh-1; hit rate 84% among 1,300; HeLa PEG-Prom luciferase reporter, luminescence, overnight;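 active = at 20 µM dose, 40% or more inhibition averaged across four replicates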
Large screens that a line does not name were inactive (follow-up assays come after a bar, where shown).

COc1ccc(S(=O)(=O)N2CCCC(c3cc(C(=O)NCc4cccnc4)no3)C2)cc1 (stereo unspecified)	none (no result: TRPM1 prom inh)
CCCCNC(=O)C1(C)CCCCN1Cc1ccccc1-c1ccccc1 (stereo unspecified)	none (no result: TRPM1 prom inh)
CC(C)N1CCN(c2ccc(OCC3COC(Cn4cncn4)(c4ccc(Cl)cc4Cl)O3)cc2)CC1 (stereo unspecified)	Shn3 inh set2 95
COc1ccccc1N1CCN(C(=O)C(Sc2ccccc2)c2ccccc2)CC1 (stereo unspecified)	Peg3 prom inh-1 52 | Peg3 prom inh-2 41
COc1ccc(-c2nc3c(C(=O)NCCN(C)C)cccc3c3ccccc23)cc1	Peg3 prom inh-1 95 | Peg3 prom inh-2 99
NC(N)=N/N=C/c1cccc(Cl)c1Cl	Peg3 prom inh-1 76 | Peg3 prom inh-2 80
CC1=CCC[C@@H]2[C@]3(CC/C(=C/CO)CO)CO[C@@]2(C1)[C@@H](O)C[C@H]3C	none (no result: TRPM1 prom inh)
COc1cc(NC(=O)c2c(F)c(F)c(F)c(F)c2F)c(OC)cc1Cl	Peg3 prom inh-1 70 | Peg3 prom inh-2 53
CCC(CO)Oc1cc(NCc2ccncc2)c2ncn(C(C)C)c2c1 (stereo unspecified)	none
Cc1ccc([C@H]2N[C@]3(CCCN(Cc4ccc(Cl)cc4)C3=O)[C@H]3C(=O)N(C)C(=O)[C@@H]23)cc1	none (no result: TRPM1 prom inh)
O=C(OCCN1CCCCC1)c1ccccc1Cl	none
COc1ccc(NC(=O)C2(C)Cc3c(-c4cccc(C(F)(F)F)c4)ccnc3O2)cc1OC (stereo unspecified)	none (no result: TRPM1 prom inh)
O=C(c1ccco1)N1CCN(C(c2ccccc2Cl)c2nnnn2Cc2cccs2)CC1 (stereo unspecified)	Peg3 prom inh-1 52 | Peg3 prom inh-2 58
NC(=O)c1cc([N+](=O)[O-])ccc1NCc1ccc(N)cc1	Peg3 prom inh-1 81, HIF-2a inh 93, TRPM1 prom inh 79 | Peg3 prom inh-2 78
Cc1ccc(C2C=CC(C#N)=CN2Cc2ccccc2)cc1 (stereo unspecified)	none (no result: TRPM1 prom inh)
COc1cccc(-c2cc3nc(NCCN4CCCC4)n(C)c(=O)c3s2)c1	none (no result: TRPM1 prom inh)
Cc1ccc(NC(=O)N2CCc3ccccc32)cc1	none
CN(CC(=O)Nc1ccccc1Cl)C(=O)COC(=O)c1ccc(S(=O)(=O)C(F)F)cc1	none
COc1ccccc1C(=O)Nc1nc2ccccc2[nH]1	Peg3 prom inh-1 98, KKLEB cytotox -74, HIF-2a inh 93, TRPM1 prom inh 96, Shn3 inh set2 91 | Peg3 prom inh-2 92
COc1ccccc1CNCC(O)Cn1c2ccccc2c2ccccc21 (stereo unspecified)	Peg3 prom inh-1 110.8, TRPM1 prom inh 83.6 | Peg3 prom inh-2 97.4
CN(C)S(=O)(=O)N1CCC(Oc2ccc(C(=O)NC3Cc4ccccc4C3)cc2)CC1	none
CCC(=O)N(C)C[C@H]1Oc2ncc(C#Cc3cccnc3)cc2C(=O)N([C@@H](C)CO)C[C@@H]1C	none (no result: TRPM1 prom inh)
COc1ccc(CC(=O)N(Cc2ccccc2)c2cccc(C)c2)cc1OC	none
O=C(Nc1ccccc1)c1nc[nH]c1C(=O)NCCCCCCNC(=O)c1[nH]cnc1C(=O)Nc1ccccc1	Peg3 prom inh-1 62 | Peg3 prom inh-2 57
c1ccc(CCNc2nc(-c3ccncc3)nc3ccccc23)cc1	Peg3 prom inh-1 56.2 | Peg3 prom inh-2 69.3
CCN1C(=O)CS/C1=N\S(=O)(=O)c1ccc(Cl)cc1	none
O=C1CCC2c3[nH]c4ccccc4c3CCN12 (stereo unspecified)	none (no result: TRPM1 prom inh)
CC(=C\c1ccccc1)/C=C1/SC(=S)N(CCC(=O)O)C1=O	HIF-2a inh 81.3
C=CCn1c(Oc2cc(C)ccc2C)nc2c1c(=O)n(C)c(=O)n2C	none
O=C(O)c1cccc(COc2ccc3c(c2)CCC3)c1	Peg3 prom inh-1 85.0, HIF-2a inh 88.2, TRPM1 prom inh 95.7 | Peg3 prom inh-2 72.5
CC(=O)Nc1cc(-c2cccc(NS(C)(=O)=O)c2)cn2c(-c3ccc(F)c(Cl)c3)cnc12	none (no result: TRPM1 prom inh)
O=C(NN1CCOCC1)c1cc(-c2cccs2)nc2ccccc12	none
CN(C)c1ccc(/C=C/c2nc3ccccc3s2)cc1	Peg3 prom inh-1 102.1, KKLEB cytotox -83.1, HIF-2a inh 61.6, TRPM1 prom inh 77.1 | Peg3 prom inh-2 66.6
O=C(/C=C1\C(=O)Nc2ccccc21)/C=C1\C(=O)Nc2ccccc21	none
Cc1ccc(Cn2cc(CN(C)C3CN(Cc4cn(Cc5ccc(C)cc5)nn4)S(=O)(=O)C3)nn2)cc1 (stereo unspecified)	none (no result: Peg3 prom inh-1, CF NFkB inh, KKLEB cytotox, TRPM1 prom inh, Shn3 inh set2)
COCc1ccc(CN2CCC(C(=O)Nc3cccc(-c4cccc(Cl)c4)c3)CC2)o1	Peg3 prom inh-1 103 | Peg3 prom inh-2 99
Cc1nc(SCC(=O)Nc2ccc(S(=O)(=O)N3CCOCC3)cc2)c2c(C)c(C)sc2n1	Peg3 prom inh-1 70 | Peg3 prom inh-2 inactive
Cc1ccc(C(=O)Nc2cnc3ccccc3c2)cc1	Peg3 prom inh-1 99, HIF-2a inh 84, TRPM1 prom inh 84, Shn3 inh set2 86 | Peg3 prom inh-2 94
COc1ccc(NC(=O)c2cc(C3CCCCN3S(=O)(=O)Cc3ccccc3)on2)c(C)c1 (stereo unspecified)	none (no result: TRPM1 prom inh)
O=C1c2cccc3cccc(c23)C(=O)N1CCCN(C(=O)c1cccs1)c1cccc(F)c1	Peg3 prom inh-1 52 | Peg3 prom inh-2 inactive
Cc1ccc(C)c(C(=O)NCCN(C)C)c1	none
CCCCOC(=O)C1=C(C)NC(=O)NC1c1ccc2c(c1)OCO2 (stereo unspecified)	none
Cc1ncc(CO)c(/C=N/Nc2ccc(C(F)(F)F)cn2)c1O	Peg3 prom inh-1 61.6 | Peg3 prom inh-2 67.0
O=C(Nc1ccccc1)c1nc[nH]c1C(=O)NCCCNC(=O)c1[nH]cnc1C(=O)Nc1ccccc1	Peg3 prom inh-1 63 | Peg3 prom inh-2 46
Cc1ccc(NC(=O)c2cc(-c3cccs3)nc3ccccc23)nc1	none
CC(C)(C)C(=O)Cn1ncc(N2CCCC2)c(Br)c1=O	none
CCCCCCCCN1C(=O)[C@H](CC(=O)N2CCCC2)C[C@@]2(C(=O)OC)CC(C)(C)CC=C12	none (no result: Peg3 prom inh-1, CF NFkB inh, KKLEB cytotox, TRPM1 prom inh, Shn3 inh set2)
CCCC(=O)NC(c1ccc(N(C)C)cc1)c1ccc2cccnc2c1O (stereo unspecified)	Peg3 prom inh-1 56.6, TRPM1 prom inh 72.6, Shn3 inh set2 91.1 | Peg3 prom inh-2 68.2

Source: PubChem (several laboratories)
